For some of these results: Measured potencies and affinities stand elsewhere.
Columns and labels:
Parameters in all cases: scale not given: direction of the effect not stated beside the values
[1] = target: Protein translocase subunit SecA (Escherichia coli (strain K12)) (UniProt P10408); assay: Assay to Identify E. coli SecA ATPase Inhibitors; assay type: functional; conditions: 30 µM
[2] = target: T1, Ubiquitin-activating enzyme e1, putative (Leishmania donovani (strain BPK282A1)) (UniProt E9BSI1); assay: Leishmania donovani Ubiquitin Activating Enzyme (LdE1); assay type: functional; conditions: 30 µM
T1 sequence (whole entry): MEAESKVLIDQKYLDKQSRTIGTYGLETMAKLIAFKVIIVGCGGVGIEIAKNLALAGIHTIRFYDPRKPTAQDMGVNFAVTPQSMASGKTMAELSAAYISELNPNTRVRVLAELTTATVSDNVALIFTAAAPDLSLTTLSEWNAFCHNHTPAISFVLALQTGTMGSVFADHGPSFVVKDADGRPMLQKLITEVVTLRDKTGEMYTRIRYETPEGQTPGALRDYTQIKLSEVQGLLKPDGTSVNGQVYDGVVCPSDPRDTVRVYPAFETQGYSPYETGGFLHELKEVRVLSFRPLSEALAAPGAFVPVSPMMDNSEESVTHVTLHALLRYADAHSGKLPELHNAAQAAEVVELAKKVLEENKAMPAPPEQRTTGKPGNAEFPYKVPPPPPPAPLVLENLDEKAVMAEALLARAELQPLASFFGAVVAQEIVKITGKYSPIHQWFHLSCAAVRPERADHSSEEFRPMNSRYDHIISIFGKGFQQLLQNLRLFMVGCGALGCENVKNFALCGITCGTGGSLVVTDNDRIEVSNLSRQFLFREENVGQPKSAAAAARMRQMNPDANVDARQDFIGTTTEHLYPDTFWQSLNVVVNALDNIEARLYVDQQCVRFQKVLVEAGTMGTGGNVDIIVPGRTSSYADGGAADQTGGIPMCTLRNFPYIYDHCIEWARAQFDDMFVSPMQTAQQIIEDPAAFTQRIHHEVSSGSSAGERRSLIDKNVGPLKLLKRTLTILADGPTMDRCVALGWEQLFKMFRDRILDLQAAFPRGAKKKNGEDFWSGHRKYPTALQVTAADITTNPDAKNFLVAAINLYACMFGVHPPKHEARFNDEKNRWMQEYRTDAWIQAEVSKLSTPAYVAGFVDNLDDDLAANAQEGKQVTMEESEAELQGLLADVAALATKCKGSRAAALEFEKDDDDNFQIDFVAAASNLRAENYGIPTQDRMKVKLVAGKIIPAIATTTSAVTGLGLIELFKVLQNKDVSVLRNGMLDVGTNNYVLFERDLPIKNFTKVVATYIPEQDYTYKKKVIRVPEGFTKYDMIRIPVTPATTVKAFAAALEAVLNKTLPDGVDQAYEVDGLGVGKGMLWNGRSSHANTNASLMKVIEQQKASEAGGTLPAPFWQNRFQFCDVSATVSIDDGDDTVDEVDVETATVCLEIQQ

[3] = target: AMP-activated protein kinase, AMPK (Homo sapiens) (UniProt P54646+O43741+P54619+Q9UGJ0+Q9Y478+Q13131+Q9UGI9); assay: AMP-dependent Kinase enzyme assay. An in vitro enzyme assay that detects ADP turnover that is directly proportional to AMPK activity. This uses naive AMPK that is activated during the assay with MK-8722; assay type: functional; conditions: 30 µM
[4] = target: Sialic acid-binding Ig-like lectin 9 (Homo sapiens) (UniProt Q9Y336); assay: Hs-Siglec9 ALPHAscreen SOP 20170721; conditions: 10 µM
Sequence of Sialic acid-binding Ig-like lectin 9 (Homo sapiens) (Q9Y336 whole entry): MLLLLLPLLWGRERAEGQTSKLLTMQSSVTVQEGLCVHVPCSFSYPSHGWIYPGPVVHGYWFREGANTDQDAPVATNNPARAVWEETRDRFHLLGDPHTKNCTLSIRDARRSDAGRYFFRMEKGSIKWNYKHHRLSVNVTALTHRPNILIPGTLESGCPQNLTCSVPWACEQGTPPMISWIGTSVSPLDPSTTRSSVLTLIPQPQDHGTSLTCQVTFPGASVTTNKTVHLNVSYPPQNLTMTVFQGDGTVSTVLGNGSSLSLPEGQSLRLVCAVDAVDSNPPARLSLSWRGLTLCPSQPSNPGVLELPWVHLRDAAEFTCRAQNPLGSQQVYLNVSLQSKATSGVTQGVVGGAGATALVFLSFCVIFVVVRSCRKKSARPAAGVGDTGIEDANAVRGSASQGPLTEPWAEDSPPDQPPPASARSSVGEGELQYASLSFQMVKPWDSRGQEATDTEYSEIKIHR

Trypanosoma cruzi = assay: Trypanosoma cruzi phosphomannomutase and mannose-1-phosphate guanylyltransferase assay; assay type: functional; conditions: 10 µM
[5] = target: T2, Arginase-2, mitochondrial (Homo sapiens) (UniProt P78540); assay: in vitro enzyme assay to detect the production of urea directly proportional to the activity of Arginase II; assay type: functional; conditions: 33.3 µM; further: in the data most compounds retested in dose-response had high values
T2 sequence (whole entry): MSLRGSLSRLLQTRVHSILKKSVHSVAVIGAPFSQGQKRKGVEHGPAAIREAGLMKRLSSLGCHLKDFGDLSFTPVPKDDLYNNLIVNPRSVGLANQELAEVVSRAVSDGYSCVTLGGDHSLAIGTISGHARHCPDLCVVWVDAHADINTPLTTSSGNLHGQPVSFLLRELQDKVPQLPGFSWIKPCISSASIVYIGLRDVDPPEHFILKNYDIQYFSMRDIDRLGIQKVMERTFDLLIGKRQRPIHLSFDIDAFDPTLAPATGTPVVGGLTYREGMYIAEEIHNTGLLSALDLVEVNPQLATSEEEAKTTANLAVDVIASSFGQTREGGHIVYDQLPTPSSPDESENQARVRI

[6] = target: T3, Proteasome subunit beta (Trypanosoma cruzi) (UniProt O96673); assay: Trypanosoma cruzi proteasome chymotrypsin-like activity (TcProtChymo) assay.; further: in the data most compounds retested in dose-response had high values; assay type: functional; conditions: 9.37 µM
T3 sequence (whole entry): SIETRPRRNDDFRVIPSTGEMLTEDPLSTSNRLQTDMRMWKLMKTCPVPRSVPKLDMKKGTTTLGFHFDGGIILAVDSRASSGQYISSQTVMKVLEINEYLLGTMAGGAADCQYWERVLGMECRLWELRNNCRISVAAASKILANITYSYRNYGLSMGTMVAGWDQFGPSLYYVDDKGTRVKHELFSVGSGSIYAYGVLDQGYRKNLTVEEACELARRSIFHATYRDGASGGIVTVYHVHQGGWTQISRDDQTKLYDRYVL

Homo sapiens = organism: Homo sapiens; assay: To identify inhibition of the IFN signalling (Jak-Stat) pathway via expression of an eGFP reporter gene under the control of an IFN-stimulated response element (ISRE) containing MxA promoter.; assay type: functional; conditions: 30 µM
[7] = target: T4, Tyrosyl-tRNA synthetase, putative (Trypanosoma cruzi (strain CL Brener)) (UniProt Q4DSP6); assay: Trypanosoma cruzi tyrosyl tRNA synthetase (TcYRS) _High Tyrosine SOP; assay type: functional; conditions: 30 µM; further: in the data most compounds retested in dose-response had high values
T4 sequence (whole entry): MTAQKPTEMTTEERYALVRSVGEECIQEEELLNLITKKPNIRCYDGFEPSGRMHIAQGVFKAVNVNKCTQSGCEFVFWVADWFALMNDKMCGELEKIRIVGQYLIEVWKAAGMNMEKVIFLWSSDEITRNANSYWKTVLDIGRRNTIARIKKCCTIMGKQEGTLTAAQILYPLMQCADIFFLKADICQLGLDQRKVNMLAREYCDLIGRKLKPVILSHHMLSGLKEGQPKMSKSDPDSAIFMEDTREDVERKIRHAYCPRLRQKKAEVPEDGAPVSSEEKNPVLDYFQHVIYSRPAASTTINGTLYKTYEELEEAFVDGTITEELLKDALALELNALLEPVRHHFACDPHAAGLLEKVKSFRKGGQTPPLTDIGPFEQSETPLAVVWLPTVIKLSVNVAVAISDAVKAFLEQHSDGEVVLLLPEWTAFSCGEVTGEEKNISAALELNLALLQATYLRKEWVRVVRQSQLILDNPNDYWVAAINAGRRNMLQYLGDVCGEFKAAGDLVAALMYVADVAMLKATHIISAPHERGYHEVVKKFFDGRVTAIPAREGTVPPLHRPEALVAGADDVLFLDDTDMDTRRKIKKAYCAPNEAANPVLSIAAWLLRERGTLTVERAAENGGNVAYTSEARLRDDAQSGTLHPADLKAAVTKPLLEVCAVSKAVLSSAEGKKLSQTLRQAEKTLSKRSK

[8] = target: T4, Tyrosyl-tRNA synthetase, putative (Trypanosoma cruzi (strain CL Brener)); assay: Trypanosoma cruzi tyrosyl tRNA synthetase (TcYRS) SOP; assay type: functional; conditions: 30 µM
[9] = target: Chromo domain-containing protein 1 (Saccharomyces cerevisiae (strain ATCC 204508 / S288c) (Baker's yeast)) (UniProt P32657); assay: ScCHD-1 Enzyme Inhibition Assay; assay type: functional; conditions: 30 µM; further: in the data most compounds retested in dose-response had high values
Sequence of Chromo domain-containing protein 1 (Saccharomyces cerevisiae (strain ATCC 204508 / S288c) (Baker's yeast)) (P32657 whole entry, the tested form may be a part): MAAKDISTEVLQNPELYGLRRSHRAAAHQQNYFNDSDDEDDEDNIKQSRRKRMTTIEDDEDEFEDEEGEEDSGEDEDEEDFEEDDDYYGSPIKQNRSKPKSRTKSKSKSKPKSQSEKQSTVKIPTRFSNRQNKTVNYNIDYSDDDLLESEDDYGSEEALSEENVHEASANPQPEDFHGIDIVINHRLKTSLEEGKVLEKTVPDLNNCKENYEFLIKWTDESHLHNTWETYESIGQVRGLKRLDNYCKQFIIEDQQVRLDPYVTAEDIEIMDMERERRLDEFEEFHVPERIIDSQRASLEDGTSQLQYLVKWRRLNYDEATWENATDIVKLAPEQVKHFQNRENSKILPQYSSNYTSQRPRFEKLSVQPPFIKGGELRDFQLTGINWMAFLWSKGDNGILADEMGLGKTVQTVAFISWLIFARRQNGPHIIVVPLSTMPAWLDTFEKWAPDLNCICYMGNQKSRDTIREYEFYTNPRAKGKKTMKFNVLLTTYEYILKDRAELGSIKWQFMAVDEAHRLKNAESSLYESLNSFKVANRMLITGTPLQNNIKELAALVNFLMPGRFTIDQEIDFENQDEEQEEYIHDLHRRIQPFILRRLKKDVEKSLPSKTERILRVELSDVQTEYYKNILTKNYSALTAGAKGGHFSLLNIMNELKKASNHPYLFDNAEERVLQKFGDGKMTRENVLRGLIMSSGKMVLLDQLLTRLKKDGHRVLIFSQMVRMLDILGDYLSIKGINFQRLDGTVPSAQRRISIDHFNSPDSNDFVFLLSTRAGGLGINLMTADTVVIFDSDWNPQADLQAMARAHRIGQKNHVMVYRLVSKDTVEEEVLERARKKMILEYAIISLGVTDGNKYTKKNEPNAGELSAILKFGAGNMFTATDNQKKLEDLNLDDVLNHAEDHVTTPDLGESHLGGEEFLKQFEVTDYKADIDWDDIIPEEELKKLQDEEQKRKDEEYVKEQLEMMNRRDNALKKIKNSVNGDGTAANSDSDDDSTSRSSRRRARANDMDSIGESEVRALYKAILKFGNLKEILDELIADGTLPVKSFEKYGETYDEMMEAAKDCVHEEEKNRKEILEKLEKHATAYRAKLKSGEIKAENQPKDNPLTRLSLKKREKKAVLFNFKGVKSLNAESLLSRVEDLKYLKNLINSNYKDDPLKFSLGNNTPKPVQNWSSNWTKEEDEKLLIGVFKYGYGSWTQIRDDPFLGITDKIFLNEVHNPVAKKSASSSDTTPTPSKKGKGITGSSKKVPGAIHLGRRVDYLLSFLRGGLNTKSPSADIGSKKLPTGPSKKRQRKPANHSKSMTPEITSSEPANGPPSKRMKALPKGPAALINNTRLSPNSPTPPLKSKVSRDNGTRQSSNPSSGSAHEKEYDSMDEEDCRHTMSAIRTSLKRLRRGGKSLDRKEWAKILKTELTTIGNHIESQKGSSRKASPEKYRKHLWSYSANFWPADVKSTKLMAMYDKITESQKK

Sequence of Protein translocase subunit SecA (Escherichia coli (strain K12)) (P10408 whole entry): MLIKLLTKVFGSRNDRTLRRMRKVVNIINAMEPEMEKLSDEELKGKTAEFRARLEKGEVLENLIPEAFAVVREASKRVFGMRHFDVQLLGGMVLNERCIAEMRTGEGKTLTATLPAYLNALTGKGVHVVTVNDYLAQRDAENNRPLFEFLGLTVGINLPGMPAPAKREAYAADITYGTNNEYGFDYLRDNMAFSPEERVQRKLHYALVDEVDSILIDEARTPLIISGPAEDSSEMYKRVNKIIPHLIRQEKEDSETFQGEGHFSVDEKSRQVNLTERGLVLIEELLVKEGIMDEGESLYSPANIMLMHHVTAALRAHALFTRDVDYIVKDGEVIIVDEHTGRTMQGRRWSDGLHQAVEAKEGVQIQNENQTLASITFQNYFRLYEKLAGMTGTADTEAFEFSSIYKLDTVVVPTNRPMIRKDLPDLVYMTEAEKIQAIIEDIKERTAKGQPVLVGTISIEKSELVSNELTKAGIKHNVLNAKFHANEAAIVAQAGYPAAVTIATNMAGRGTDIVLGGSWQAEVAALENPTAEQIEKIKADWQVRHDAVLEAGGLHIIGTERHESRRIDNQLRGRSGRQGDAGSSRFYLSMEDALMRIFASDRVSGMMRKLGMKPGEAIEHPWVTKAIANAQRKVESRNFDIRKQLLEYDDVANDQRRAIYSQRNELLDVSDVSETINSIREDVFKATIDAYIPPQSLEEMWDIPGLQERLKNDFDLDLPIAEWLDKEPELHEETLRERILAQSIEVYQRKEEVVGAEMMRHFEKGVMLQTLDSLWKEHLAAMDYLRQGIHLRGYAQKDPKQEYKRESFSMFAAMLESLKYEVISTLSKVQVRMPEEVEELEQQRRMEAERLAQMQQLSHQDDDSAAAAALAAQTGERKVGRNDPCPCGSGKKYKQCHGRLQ

Row | Compound | Percent Effect [1] [%] | Percent Effect [2] [%] | Percent Effect [3] [%] | Percent Effect [4] [%] | Percent Effect (Trypanosoma cruzi) [%] | Percent Effect [5] [%] | Percent Effect [6] [%] | Percent Effect (Homo sapiens) [%] | Percent Effect [7] [%] | Percent Effect [8] [%] | Percent Effect [9] [%]
1 | CCn1ncc(CN2CCc3c(nc(-c4cccnc4)[nH]c3=O)C2)c1C | -4.9 | 5.33 | 9.46 | 2.36 | 7.87 | 0.699 | 10.3 | 2.75 | 5.32 | 11.5 | -4.43
2 | O=S1(=O)COCCN1Cc1ccc(Cl)c(F)c1 | 0.108 | 16.2 | -3.31 | 17.6 | 3.28 | 2.38 | 14.7 | 0.549 | 5.82 | 14.6 | -5.23
3 | COc1cc(NC(=O)c2cc(C)sc2C)c(C(=O)N(C)C)cc1OC | 0.25 | 7.79 | -2.17 | 6.61 | 4.42 | -37.2 | 19.1 | -8.35 | 4.3 | 13.6 | -1.78
4 | Cc1nn(C)c(N(C)C)c1CNCC(O)c1ccccc1 (stereo unspecified) | -0.702 | 2.74 | -3.51 | -6.11 | -4.31 | 3.64 | 16.1 | -8.18 | 3.23 | 10 | -3.32
5 | COCC(=O)N1CCN(C(=O)c2scnc2C)CC1 | -4.41 | 7.89 | 1.74 | 5.01 | 2.82 | -4.73 | 12.4 | 19.8 | 1.06 | 10.4 | 0.643
6 | Cc1cc(-c2cnc(NCc3cccnc3)nc2C(C)(C)C)on1 | -1.82 | 0 | 24.3 | 4.38 | -3.74 | -0.699 | 8.37 | 43.3 | 6.38 | 6.41 | -0.51
7 | COCC(=O)N1CCO[C@H]2[C@H](OC)CC[C@@H]21 | -6.12 | 5.41 | 1.82 | -0.654 | -4.79 | 4.78 | 21.8 | 9.88 | 1.08 | 5.13 | 1.01
8 | CSCC(CCO)NC(=O)Nc1cccc(Br)c1 (stereo unspecified) | -3.42 | 2.74 | 8.84 | -3.56 | -3.53 | 3.18 | 17.2 | 6.61 | 0 | 2.5 | -2.08
9 | CC(C)(C)n1cc(C(=O)N2CCN(Cc3ccccc3F)CC2)cn1 | -2.41 | 13.2 | -1.01 | 8.67 | 4.89 | 0.383 | 22.4 | 10.5 | 6.37 | 21.9 | -11.6
10 | O=C(Nc1nncs1)NC1CCc2ccccc21 (stereo unspecified) | 0.119 | 5.48 | 1.57 | 3.21 | -6.94 | -3.19 | 8.13 | 40.4 | 6.25 | 16.1 | -1.82
11 | COc1ccccc1CC(=O)NS(C)(=O)=O | -4.83 | 5.2 | 1.28 | 1.8 | -1.87 | -1.42 | 7.6 | 20.4 | 4.85 | 14.6 | -6.74
